Data: article PMC13541613, “GHT-SELEX demonstrates unexpectedly high intrinsic sequence specificity and complex DNA binding of many human transcription factors”

Tests used:
Assay in all cases: HT-SELEX; 20 mM HEPES pH 7, 140 mM KCl, 5 mM NaCl, 1 mM K2HPO4, 2 mM MgSO4, 100 uM EGTA, ZnSO4, 0.1% Tween20; room temperature, 1 h; high values mean tight binding
Conditions in all cases: protein: ivt; tags: eGFP (N-terminal); dsDNA, one strand shown
ZNF721 full-length = ZNF721 full-length (Homo sapiens, UniProt Q8TF20-2 1-923)
Method in brief: (§1)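 The binding signal is a relative k-mer count in selected reads, and higher values mean tighter binding. To obtain these reads, bead-bound tagged transcription factor (full-length or DNA-binding-domain fragment, produced in HEK293 lysate or cell-free extract) was mixed with a randomized 40-base DNA library for 1 h at room temperature in low-stringency HEPES/KCl buffer with Tween20. Bound DNA was recovered by washing and heat elution, PCR-amplified through successive cycles and sequenced on Illumina (~3 million 60 bp reads per sample).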

ZNF721 DBD1 = ZNF721 DBD1 (Homo sapiens, UniProt Q8TF20-2 29-461)
Method in brief: as §1

ZNF721 DBD2 = ZNF721 DBD2 (Homo sapiens, UniProt Q8TF20-2 395-923)
Method in brief: as §1

Sequence of ZNF721 DBD1 (Q8TF20 17-449): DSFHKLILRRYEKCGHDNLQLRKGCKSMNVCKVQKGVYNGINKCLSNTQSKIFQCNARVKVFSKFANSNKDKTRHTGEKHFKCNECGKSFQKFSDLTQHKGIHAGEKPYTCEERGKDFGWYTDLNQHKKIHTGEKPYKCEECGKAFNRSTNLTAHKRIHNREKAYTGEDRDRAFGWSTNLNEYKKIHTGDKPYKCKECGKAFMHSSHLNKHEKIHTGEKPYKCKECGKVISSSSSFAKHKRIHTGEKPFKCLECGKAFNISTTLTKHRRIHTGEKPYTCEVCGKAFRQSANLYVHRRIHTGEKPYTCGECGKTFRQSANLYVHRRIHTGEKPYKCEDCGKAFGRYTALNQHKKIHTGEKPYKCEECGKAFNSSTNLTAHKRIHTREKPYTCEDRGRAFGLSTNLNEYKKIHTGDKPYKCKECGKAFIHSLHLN
Sequence of ZNF721 full-length (Q8TF20 other isoform, or with tags, fused parts or gaps): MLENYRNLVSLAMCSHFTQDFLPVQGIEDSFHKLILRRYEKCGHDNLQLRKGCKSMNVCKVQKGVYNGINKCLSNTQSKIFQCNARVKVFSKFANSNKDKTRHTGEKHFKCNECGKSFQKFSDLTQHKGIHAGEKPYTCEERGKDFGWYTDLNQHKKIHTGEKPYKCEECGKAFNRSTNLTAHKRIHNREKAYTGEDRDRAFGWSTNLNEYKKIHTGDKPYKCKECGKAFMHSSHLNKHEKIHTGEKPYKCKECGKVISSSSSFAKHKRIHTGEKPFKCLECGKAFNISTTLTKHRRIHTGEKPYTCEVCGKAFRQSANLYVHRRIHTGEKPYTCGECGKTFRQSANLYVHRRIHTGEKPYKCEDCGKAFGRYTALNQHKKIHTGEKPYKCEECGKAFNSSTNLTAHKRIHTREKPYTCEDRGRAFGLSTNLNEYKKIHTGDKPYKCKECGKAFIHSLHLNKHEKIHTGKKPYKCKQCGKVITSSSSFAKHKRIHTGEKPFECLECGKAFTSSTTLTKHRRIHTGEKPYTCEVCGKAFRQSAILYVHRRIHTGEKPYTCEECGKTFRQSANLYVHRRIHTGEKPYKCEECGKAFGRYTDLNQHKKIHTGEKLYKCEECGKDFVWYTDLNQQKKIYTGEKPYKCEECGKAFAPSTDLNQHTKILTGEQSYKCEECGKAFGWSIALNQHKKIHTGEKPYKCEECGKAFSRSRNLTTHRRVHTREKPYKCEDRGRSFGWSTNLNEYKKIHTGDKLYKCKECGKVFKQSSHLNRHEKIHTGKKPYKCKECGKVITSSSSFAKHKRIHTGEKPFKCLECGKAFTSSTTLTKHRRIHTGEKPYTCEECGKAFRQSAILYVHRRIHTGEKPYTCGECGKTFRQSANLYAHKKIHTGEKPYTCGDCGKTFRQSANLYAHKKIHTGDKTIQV
Sequence of ZNF721 DBD2 (Q8TF20 383-911): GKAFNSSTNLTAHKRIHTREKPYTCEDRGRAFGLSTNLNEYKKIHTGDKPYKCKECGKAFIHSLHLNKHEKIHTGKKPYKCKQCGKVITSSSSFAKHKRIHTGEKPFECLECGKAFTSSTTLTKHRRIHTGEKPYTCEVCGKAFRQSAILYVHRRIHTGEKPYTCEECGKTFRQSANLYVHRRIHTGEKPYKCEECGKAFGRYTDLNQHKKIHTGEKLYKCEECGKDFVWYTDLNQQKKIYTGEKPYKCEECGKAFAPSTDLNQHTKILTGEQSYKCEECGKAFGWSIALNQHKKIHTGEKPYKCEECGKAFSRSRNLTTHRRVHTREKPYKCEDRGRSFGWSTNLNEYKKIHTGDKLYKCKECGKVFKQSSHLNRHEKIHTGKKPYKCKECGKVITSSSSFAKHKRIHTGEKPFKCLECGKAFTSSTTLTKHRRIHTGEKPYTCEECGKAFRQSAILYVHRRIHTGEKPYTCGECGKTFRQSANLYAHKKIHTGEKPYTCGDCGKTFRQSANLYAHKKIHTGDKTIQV

Row | Sequence | binding signal (ZNF721 full-length) [relative 10-mer count] | binding signal (ZNF721 DBD1) [relative 10-mer count] | binding signal (ZNF721 DBD2) [relative 10-mer count]
1 | CCCTCGCCCC | 0.167 | 0.00702 | 0.00336
2 | CCCCCCTCCC | 0.304 | 0.0139 | 0.00372
3 | CTCCCCCCCA | 0.117 | 0.005 | 0.00587
4 | CGCCCCCACC | 0.19 | 0.00945 | 0.00515
5 | CCCATCCACC | 0.103 | 0.00569 | 0.00827
6 | CCCCACCACC | 0.447 | 0.0213 | 0.00767
7 | CCACCCCCAA | 0.118 | 0.00546 | 0.00491
8 | AAGCGTACCC | 0.208 | 0.104 | 0.0138
9 | CCACCTACCC | 0.112 | 0.00527 | 0.00455
10 | AAAAAAAGGC | 0.162 | 0.00225 | 0.117
11 | CCCCCTCCAC | 0.179 | 0.00908 | 0.00479
12 | CCCCCCCCCG | 0.112 | 0.00303 | 0.00156
13 | ACCCCACCTC | 0.104 | 0.00527 | 0.0024
14 | CCTCCCCCAC | 0.216 | 0.01 | 0.00767
15 | AGGGTGGGGG | 0.202 | 0.0102 | 0.00563
16 | CACGCCCCAC | 0.11 | 0.00326 | 0.00455
17 | AAAGCAGCAT | 0.31 | 0.00202 | 0.366
18 | CCCCCCACCA | 0.231 | 0.00904 | 0.00863
19 | CACCCCCCGC | 0.132 | 0.00537 | 0.00635
20 | AAAAGCAGTA | 0.17 | 0.0204 | 0.117
21 | GGGGGAGGGA | 0.151 | 0.00936 | 0.00384
22 | CACCCCCCCA | 0.16 | 0.00716 | 0.00443
23 | CCTCCCCCGC | 0.131 | 0.00647 | 0.00348
24 | CTGCTTTTTC | 0.202 | 0.00491 | 0.196

Row | Sequence | binding signal (ZNF721 full-length) [relative 10-mer count] | binding signal (ZNF721 DBD1) [relative 10-mer count] | binding signal (ZNF721 DBD2) [relative 10-mer count]
25 | CCCGCCGCCC | 0.194 | 0.00532 | 0.00192
26 | CCCACCCTAC | 0.114 | 0.00748 | 0.0116
27 | ACCCACCCCC | 0.265 | 0.0111 | 0.00252
28 | ACCCCCCGCC | 0.137 | 0.00555 | 0.00384
29 | CCCACACACC | 0.114 | 0.00449 | 0.00455
30 | CACCGTCCCC | 0.111 | 0.0039 | 0.00252
31 | GCATACCCAA | 0.217 | 0.00968 | 0.192
32 | TCCCACCCCA | 0.147 | 0.00564 | 0.00372
33 | CCACACCACC | 0.135 | 0.0055 | 0.00623
34 | CCCCCCTCAC | 0.103 | 0.00482 | 0.00443
35 | CCCTCCCCCC | 0.342 | 0.0158 | 0.00515
36 | CCACGACCCC | 0.118 | 0.00344 | 0.003
37 | TGGGTATGAA | 0.14 | 0.192 | 0.00108
38 | GGGGGGTGGA | 0.145 | 0.00615 | 0.00407
39 | CAGCCCCACC | 0.116 | 0.00349 | 0.0291
40 | CACCCGCCCA | 0.103 | 0.00358 | 0.0024
41 | CAACCCACCC | 0.171 | 0.00532 | 0.00623
42 | AAACAGCATG | 0.284 | 0.00101 | 0.345
43 | CCCCCCCGAC | 0.115 | 0.00408 | 0.00288
44 | GCTTCTTTCC | 0.103 | 0.0866 | 0.00156
45 | CCCCCGCGCC | 0.116 | 0.00381 | 0.00336
46 | CCCCCCTGCC | 0.121 | 0.00399 | 0.00168
47 | GCCCCACCGC | 0.104 | 0.00271 | 0.00407
48 | CCGCCCTCCC | 0.148 | 0.00642 | 0.00252

Row | Sequence | binding signal (ZNF721 full-length) [relative 10-mer count] | binding signal (ZNF721 DBD1) [relative 10-mer count] | binding signal (ZNF721 DBD2) [relative 10-mer count]
49 | ACCGCCCCAC | 0.103 | 0.0033 | 0.00252
50 | ACCTCCCACC | 0.113 | 0.00578 | 0.00348
51 | CCCTACCCCA | 0.11 | 0.00491 | 0.00395
52 | AAAGCTGCAC | 0.11 | 0.0548 | 0.0024
53 | CCTCCCCTCC | 0.155 | 0.00812 | 0.0132
54 | CCCCCGCCCC | 0.312 | 0.0117 | 0.00372
55 | CCCACCCTCA | 0.114 | 0.00573 | 0.00971
56 | AAAAAAAGCG | 0.217 | 0.0356 | 0.0422
57 | CCCCCCGACC | 0.147 | 0.00482 | 0.00288
58 | CCCCCTCCCC | 0.331 | 0.0149 | 0.00455
59 | AAAAAAGCTC | 0.21 | 0.0749 | 0.00515
60 | CCCCAACACC | 0.114 | 0.00417 | 0.00324
61 | CACACCCACC | 0.135 | 0.00651 | 0.00695
62 | AAAGCAGTAC | 0.156 | 0.0228 | 0.0905
63 | GCCACCCCCC | 0.138 | 0.00546 | 0.00348
64 | AGGGGGGGTG | 0.108 | 0.00422 | 0.00252
65 | GCCCACCCCC | 0.215 | 0.00876 | 0.00779
66 | CCACGCCCCC | 0.187 | 0.00605 | 0.0024
67 | CTCCCCCGCC | 0.118 | 0.0056 | 0.00216
68 | CCCGACCCCA | 0.112 | 0.00399 | 0.0012
69 | GCCACCACCC | 0.106 | 0.00413 | 0.00204
70 | GCCCCACCCC | 0.216 | 0.00775 | 0.00599
71 | ACCCACCCCG | 0.133 | 0.00491 | 0.00264
72 | CCACCGTCCC | 0.112 | 0.00491 | 0.00467

Row | Sequence | binding signal (ZNF721 full-length) [relative 10-mer count] | binding signal (ZNF721 DBD1) [relative 10-mer count] | binding signal (ZNF721 DBD2) [relative 10-mer count]
73 | ACCCCAACCC | 0.128 | 0.00463 | 0.00348
74 | CCCACCACCC | 0.562 | 0.0272 | 0.00635
75 | ACCACCCACC | 0.242 | 0.00945 | 0.00875
76 | AGTGTTTCCA | 0.13 | 0.0113 | 0.284
77 | CGCACCCCCC | 0.118 | 0.00463 | 0.00276
78 | AACAAAAAAA | 0.116 | 0.0078 | 0.069
79 | CGCCACCCCA | 0.135 | 0.00358 | 0.00192
80 | CCCACCCCAG | 0.114 | 0.00321 | 0.00156
81 | ACCACCACCC | 0.189 | 0.00679 | 0.00611
82 | CAACAAAGCA | 0.126 | 0.00101 | 0.145
83 | CCCTTCCCCC | 0.141 | 0.00633 | 0.003
84 | CCCCCCACGC | 0.139 | 0.00404 | 0.00324
85 | CCACCCACCC | 0.415 | 0.0173 | 0.00587
86 | AGCGTTTCCA | 0.214 | 0.00252 | 0.459
87 | CCACACACCC | 0.105 | 0.00321 | 0.00312
88 | CCCCCCCAAC | 0.155 | 0.0044 | 0.00791
89 | CCACCACACC | 0.148 | 0.00537 | 0.00587
90 | CCCTCTCCCC | 0.11 | 0.00564 | 0.00228
91 | CCTCCCCCTC | 0.15 | 0.00807 | 0.00467
92 | CCACCCCAGC | 0.102 | 0.00372 | 0.00252
93 | CCTACCCACC | 0.124 | 0.00546 | 0.0101
94 | AGCATGACCA | 0.152 | 0.00431 | 0.236
95 | GCCCCCCCAC | 0.112 | 0.0055 | 0.00803
96 | CACCGCCCCA | 0.107 | 0.00404 | 0.0024

Row | Sequence | binding signal (ZNF721 full-length) [relative 10-mer count] | binding signal (ZNF721 DBD1) [relative 10-mer count] | binding signal (ZNF721 DBD2) [relative 10-mer count]
97 | CCCACCACAC | 0.155 | 0.00583 | 0.00947
98 | CCCCTCCCAC | 0.218 | 0.0104 | 0.00695
99 | ACCCCCCTCC | 0.142 | 0.00624 | 0.00336
100 | GCCCGCCCCC | 0.106 | 0.00413 | 0.00132
101 | ACCCCTCCCC | 0.189 | 0.00688 | 0.00216
102 | CCCCCCCATC | 0.115 | 0.00358 | 0.00324
103 | CACCCCTCCC | 0.181 | 0.00826 | 0.00336
104 | CACACCACCC | 0.142 | 0.00573 | 0.00527
105 | CCCACCCGCA | 0.109 | 0.00316 | 0.00563
106 | AAAAAAAGAA | 0.104 | 0.00867 | 0.0321
107 | ACCCCACCCA | 0.173 | 0.00583 | 0.00419
108 | AGGGGGAGGG | 0.145 | 0.00752 | 0.00515
109 | AGAAAAAAAG | 0.118 | 0.0217 | 0.035
110 | GGGTGGGGGA | 0.208 | 0.00885 | 0.00443
111 | CCGCCCCGCC | 0.156 | 0.00592 | 0.00216
112 | ACCCCCACCA | 0.145 | 0.00573 | 0.00503
113 | CAGCGTACCC | 0.239 | 0.00229 | 0.41
114 | CCGCCCACCA | 0.143 | 0.00477 | 0.00156
115 | AAAAAGCGTC | 0.108 | 0.0239 | 0.0102
116 | GGGGTGGGAC | 0.111 | 0.00449 | 0.00108
117 | CCCCGCCTCC | 0.175 | 0.00738 | 0.00216
118 | AAGCAGTACC | 0.153 | 0.0727 | 0.0326
119 | CGCCCCCTCC | 0.135 | 0.00605 | 0.00407
120 | AAAAAAGCAT | 0.343 | 0.0588 | 0.067
